We go through 39 sequences from the OligoGym collection.
Further: reference of the scale not given here.

In the first test the target is CEP55. Briefly: pooled miR-30 sensor sort-seq; sequence = guide strand. The note with it: shRNA.
TTTTCTTCGAAATTCACTCAGT: the sensor-assay potency score (higher = more potent) was 0.403.
As to TTTCTTCATATTTTCTTCGAAA, the sensor-assay potency score (higher = more potent) is -1.41.
TTTGTGAATACAACAGCTGATT came in with a sensor-assay potency score (higher = more potent) of -0.95.
TTGATAAGCATTCTTCTCCTTC displayed a sensor-assay potency score (higher = more potent) of 0.207.
Same read-out and setting: the result for TAACCCATTAGCAATAACCTGA reads -0.42.

A further test has as its target CETN1. The test is described as above. The note with it: shRNA.
In the case of TCTTCTTTGGTGTCCTTCTCGG, the sensor-assay potency score (higher = more potent) was -0.36.
Consider TCTTGCTTCTGATCCTCAGTGA, for which the sensor-assay potency score (higher = more potent) is 0.681.
For the sequence TTCCCGAACTTCTTGCTTCTGA, the sensor-assay potency score (higher = more potent) was 0.00399.
With TTTTTGAACGAGATCTTCCCGG, the sensor-assay potency score (higher = more potent) was 0.117.
Sequence TAGATCTAGACAAATTATGGGG showed a sensor-assay potency score (higher = more potent) of -0.0246.
TTGCTTCTGATCCTCAGTGAGC gave a sensor-assay potency score (higher = more potent) of -1.03.
On the same count and under the same terms, for ATCAGCTTCGTCGATCATCTCC the value was -0.374.
The sequence TTTCTCTTTTGGCCGGTGGAGG displayed a sensor-assay potency score (higher = more potent) of -1.52.
On the same count and under the same terms, the result for TTCGCGTCGATGGTCCCACTTC reads -0.957; that for ATCCCGATCAGCTTCGTCGATC, -1.43; that for TCATTGAAGCTGATCTTCCCCG, -0.662.
For the sequence AGCTTCGTCGATCATCTCCTGC, the sensor-assay potency score (higher = more potent) was -1.15.
Take ATTGAAGCTGATCTTCCCCGTG: the sensor-assay potency score (higher = more potent) was -0.49.
Turning to TTAGGTGCCACCTTTCTCTTTT, the sensor-assay potency score (higher = more potent) is 0.187.
TCATCGTCATCAAAGAGCCTGA displayed a sensor-assay potency score (higher = more potent) of -0.321.
In turn, TTCTTCTTTGGTGTCCTTCTCG came in with a sensor-assay potency score (higher = more potent) of 0.166.
Still for that read-out and setting: the result for TTGAAGCTGATCTTCCCCGTGC reads 0.267; that for AACTTCTTGCTTCTGATCCTCA, -0.468.
TTTTGAACGAGATCTTCCCGGT displayed a sensor-assay potency score (higher = more potent) of 0.317.
TTCGTCGATCATCTCCTGCAGC came in with a sensor-assay potency score (higher = more potent) of -0.572.
As for TTCTCGGACATCTTCTGCGTCA, the sensor-assay potency score (higher = more potent) is -0.598.
As for TTCAGGATTTCTTCTTTGGTGT, the sensor-assay potency score (higher = more potent) was -0.547.
Take TTTGGTGTCCTTCTCGGACATC: the sensor-assay potency score (higher = more potent) was -1.04.
TATTGAACTAGAGATATGGAAA: the sensor-assay potency score (higher = more potent) is -1.01.

The next test concerns the target CFHR1. Described as above. The note with it: shRNA.
On to TAATTTGCACAGTATCACCTTC, for which the sensor-assay potency score (higher = more potent) was found to be 0.283.
In the case of TGAAATTAAGAACTGATTTAAT, the sensor-assay potency score (higher = more potent) was -1.22.
Still for that read-out and setting: the result for TTTCCCGTAGAATCTTTGCATT reads -1.19; that for TTTACACACAAATTCAGCTGAT, 0.481.
As to TTACACACAAATTCAGCTGATT, the sensor-assay potency score (higher = more potent) is -0.226.
On the same count and under the same terms, the result for TACTCATCTGTCTCGACAGTAT reads -0.805; that for TATATGAGCATTTTGTACTGTG, 0.209; that for TCTGTCTCGACAGTATATGAGC, -1.41.
With TTGCACAGTATCACCTTCCAGA, the sensor-assay potency score (higher = more potent) was -0.325.
TTAAGAACTGATTTAATACTAA: the sensor-assay potency score (higher = more potent) was -0.326.
